# aSyn yeast inh – inhibitors of alpha-synuclein toxicity in yeast. Potency, µM (series often up to 46.1 µM), inactives show at the top dose growth rescue (activation), hits mostly activators. 370,000 tested, 0.14% active. AID 652106. Yeast expressing alpha-synuclein, growth rescue, BacTiter-Glo, 24 h; also: % of control where 0% means no effect; nearly all actives have a fitted effect of over 65% in size
#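 Rescue of yeast growth: cells expressing toxic alpha-synuclein, induced in galactose at OD600 0.02, incubated with compound 24 h at 30 C. ATP luminescence quantified growth; inhibitors of toxicity appear as activators.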
# TDP43 rescue – TDP-43 toxicity inhibition in yeast | TDP-43 expressing yeast growth rescue, BacTiter-Glo, 24 h | Potency, µM (doses to about 46.1 µM), for the others: at the top dose growth rescue (activation), actives largely listed as activators | 410,000 tested, 1.8% active | AID 652104; also: % of control where 0% means no effect; nearly all actives have a fitted effect of over 50% in size
#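 Readout is BacTiter-Glo luminescence of cell growth, so inhibitors register as activators. TDP-43-expressing yeast at OD600=0.02 in galactose medium, after raffinose pregrowth to mid-log, were incubated with compound for 24 hr at 30 deg C.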
# Abeta rescue – restores growth of yeast expressing A-beta42 peptide. yeast expressing A-beta42, growth rescue, OD600, 48 h; response scale: 0% DMSO, 100% iron-clioquinol control. AID 1347071. 410,000 tested, 0.063% active. Potency, µM (series often up to 46.1 µM), most hits filed as activators; also: nearly all actives have a fitted effect of over 55% in size
#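 Yeast A-beta toxicity model in growth medium with pinned compounds, 48 h at 30 C; growth read as absorbance at 600 nm. Normalized to FeCl3/clioquinol equimolar mix (positive) and DMSO (negative).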
# FUS yeast rescue – suppressors of FUS proteinopathy in yeast. S. cerevisiae FUS-expressing, growth rescue, OD600, 24 h. Potency, µM (series often up to 76.6 µM), most hits filed as activators. 390,000 tested, 0.24% active. AID 1347120;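 also: plate controls were DMSO vehicle for no effect and reference control for full effect; nearly all actives have a fitted effect of over 55% in size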
#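 Quantitative HTS measuring growth restoration of FUS-toxic yeast. Galactose-induced cells (OD 0.005) were exposed 24hr at 30C to compounds at several concentrations, then absorbance at 600 nm was recorded.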
# Numbers without * were called inactive; i = inactive; u = inconclusive; x = no result given; ! = a repeat was not active. This is a sample that favours compounds with a hit; in the whole collection about 2.1% have one here. Calls follow the shape of the dose curve; as a rule, active = well fitted curve in the direction sought with a large enough effect; inconclusive = small, poorly fitted or top-dose-only effect, or another doubt; inactive = no such curve, though single readings can be large; an effect the other way counts as inactive or inconclusive. Potency is read from the fitted curve at half-maximal effect.
SMILES,aSyn yeast inh,TDP43 rescue,Abeta rescue,FUS yeast rescue
S=C(NCCc1ccc(Cl)cc1)NC1CCCC1,-14%,21%,10µM*,i
CC1CCCCC1N(C(=O)c1cc(C2CC2)on1)C1CCCCCC1 (stereo unspecified),x,x,x,i
COC(=O)c1ccc(Oc2ccc(S(=O)(=O)N3CCCCC3)cc2N)cc1,13µM*,u,i,i
COc1ccc(/C=C/C(=O)c2ccc[nH]2)c(OC)c1OC,0%,14µM*,i,i
O=S1(=O)c2c(cccc2N2CC[C@H](O)C2)O[C@H]2CCN1C2,x,x,x,i
Cc1c(C(=O)NCc2ccc3c(c2)OCO3)sc(=O)n1Cc1ccc(-c2ccccc2)cc1,-4%,23%,i,u
NC(=NCCCCCCN=C(N)/N=C(\N)Nc1ccc(Cl)cc1)/N=C(\N)Nc1ccc(Cl)cc1,-59%,25µM*!,i,i
CCC(C)(C)n1nnnc1C(c1cc2cc(C)cc(C)c2[nH]c1=O)N1CCN(Cc2ccc3c(c2)OCO3)CC1 (stereo unspecified),1%,-7%,i,x
C/C(=N\Nc1nc(C)c(C)s1)c1ccc([N+](=O)[O-])cc1,-7%,13µM*,i,i
O=C(Nc1cccc(C(F)(F)F)c1)OCCCN1CCC2(CCC(c3ccccc3)CC2)C1=O (stereo unspecified),x,x,x,i
COCc1cc(Sc2ccc(Cl)cc2)nc(C)n1,-6%,11µM*,i,i
CC(Sc1n[nH]c(N)n1)C(=O)C12CC3CC(CC(C3)C1)C2 (stereo unspecified),-3%,-2%,i,i
CCCSc1nc(N2CCOCC2)c2c(c1C#N)CCCC2,2%,u,i,i
CCOC(=O)C1CCCN(C(=O)c2sc3nc(-c4ccc(F)cc4)cn3c2C)C1 (stereo unspecified),4%,8.9µM*,i,x
CC1(Cc2ccccc2Cl)C(=O)Nc2c(Cl)ccc(Cl)c21 (stereo unspecified),13µM*,32µM*,i,i
CCNC(=O)C1=C(O)c2sccc2N(C)S1(=O)=O,6%,8.9µM*,i,i
N#Cc1cccc(OC[C@@H](O)CN2CCC(C(O)(c3ccccc3)c3ccccc3)CC2)c1,x,x,x,i
CNc1ncnc2c1cnn2-c1ccc(C)c(C)c1,x,11µM*,i,i
O=C(CCN1C(=O)C2C3C=CC(C3)C2C1=O)NC1CCCc2ccccc21 (stereo unspecified),0%,-3%,i,i
CCN=C1S/C(=C\c2cn(CC)c3ccccc23)C(=O)N1CC,9%,18µM*,i,i
COc1ccc(/C=C(\C#N)c2nc3ccccc3n2C)c(OC)c1,x,20µM*,i,i
Cc1csc2ncc(C(=O)NCc3ccc4c(c3)OCO4)c(=O)n12,0%,10µM*,i,i
Cc1ccccc1NC(=O)c1cc(=O)c2ccccc2o1,-10%,13µM*,i,i
COc1ccc(CCN=c2c([N+](=O)[O-])nn(-c3cccc(C)c3)n2O)cc1OC,-1%,18µM*,i,i
C[C@@]12C(=O)Nc3ccc(F)cc3C(=O)N1[C@H]1c3ccccc3OC[C@@H]1[C@@H]2c1ccccc1,7%,14µM*,i,u
SMILES,aSyn yeast inh,TDP43 rescue,Abeta rescue,FUS yeast rescue
COc1ccc(CNC(=O)C2=C(C)C(=O)OC23CCC(C)CC3)cc1 (stereo unspecified),8%,16µM*,i,i
COC(=O)[C@@]12C[C@@H](CC(=O)NCc3cccc4ccccc34)C(=O)N(Cc3cccc4ccccc34)C1=CCC(C)(C)C2,0%,24%,i,i
COc1cc(C(O)c2nc(-c3cccc(C#N)c3)cs2)ccc1F (stereo unspecified),u,10µM*,i,i
CC(=O)Nc1ccc(S(=O)(=O)Nc2nc3ccccc3nc2N2CCOCC2)cc1,-4%,12%,i,i
CCCc1nnc(NC(=O)Cn2c(=O)oc3cc(Br)ccc32)s1,-13%,-14%,i,i
COc1ccc(C(O)c2nc(-c3ccc(F)c(Cl)c3)cs2)cc1 (stereo unspecified),13µM*,11µM*,u,i
CCOC(=O)C1=CCN(S(=O)(=O)c2ccccc2F)C1c1ccc(Cl)cc1 (stereo unspecified),13%,16µM*,i,i
CCn1c(/C(C#N)=C/c2ccccc2Cl)nc2ccccc21,x,18µM*,i,i
c1ccc2c(c1)CCN(c1ncnc3nc[nH]c13)C2,1%,-16%,i,i
Cc1ccc(NC(=O)COc2ccccc2)cc1Cl,-6%,u,i,i
CC(=O)Oc1ccc(Cn2c(C)c(C(=O)N(C)Cc3ccc(F)cc3)sc2=O)cc1,7%,0%,i,i
COc1ccc(N2CCN(C(=O)Cc3noc4ccc(C)cc34)CC2)cc1,x,11µM*,i,i
CCCCOCCCNC(=O)C[C@H]1C(=O)N(Cc2ccc(OC)cc2)C2=CCCC[C@@]21C(=O)OCC,x,x,x,i
Cc1ccc(Cc2nc3ccccc3nc2SCC(=O)N2CCCCC2)cc1,x,u,i,u
Cc1ccc(CN2CCN(C3CCN(C(=O)c4ccc(C)cc4)CC3)C(=O)C2=O)cc1,x,0%,i,i
Cc1cc(C)c2c(c1)-c1cc(C)nn1C(c1ccc3c(c1)OCO3)N2 (stereo unspecified),11%,18µM*,i,i
CC(C)CN1CN2CCc3ccccc3C2CS1(=O)=O (stereo unspecified),x,x,x,i
CCOC(=O)C1=CCN(S(=O)(=O)c2ccccc2F)C1c1ccc(C)cc1 (stereo unspecified),2%,0%,i,i
O=C(c1ccccc1O)N1N=C(C(F)(F)F)CC1(O)c1ccc([N+](=O)[O-])cc1 (stereo unspecified),-3%,16%,i,i
COc1cccc(-c2cnc3c(NC=O)cc(-c4ccccc4)cn23)c1,-3%,u,i,i

# High-throughput results deposited in PubChem by National Center for Advancing Translational Sciences (NCATS).
